The record followed here is PMC5540273 (PLoS ONE, 2017).

Molecules are shown by their SMILES.

Among the test systems are PIP5K1A; PIP5K1C; PIP5K2B; PKMYT1; PKN1; PKN2; PLK1; PLK2; PLK3; PLK4; PRKCD; PRKCE; PRKCH; PRKCI; PRKCQ; PRKD1; PRKD2.
What all share (conditions): concentration: 1 μM,replicates: in singlicate; n = 1
For another experiment, the system named is T1, PIP5K2C.
T1 construct: gene PIP4K2C

For the next experiment, the system named is T2, PKAC-alpha.
T2 construct: gene PRKACA

For another experiment, the system named is T3, PKAC-beta.
T3 construct: gene PRKACB
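Note: KINOMEscan kinase panel screen.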

As for `CC(=O)c1c(-c2ccncc2)[nH]c(-c2ccncc2)c1C` [GW493036], the “%Inh” value with PIP5K1A is given as 50%; in the experiment with PIP5K1C, 91.1%; in the experiment on PIP5K2B, 19%; with PIP5K2C it was 16%; in the experiment on PKAC-alpha, 0%; in the experiment on PKAC-beta, 47%. The “%Inh” value in the experiment on PKMYT1 turned out to be 0%; in the experiment with PKN1, 16%; in the experiment with PKN2, 0%; in the experiment on PLK1 it was 18%; in the experiment on PLK2, 0%; in the experiment on PLK3, 0%. Also, the “%Inh” value in the experiment with PLK4 worked out at 0%; in the experiment with PRKCD, 0%; in the experiment with PRKCE it was 25%; in the experiment with PRKCH it was 13%; in the experiment with PRKCI, 0%; in the experiment on PRKCQ, 0%. The “%Inh” value in the experiment with PRKD1 was 2%; with PRKD2 it was 15%.

With `C[C@@H]1CNc2c(sc3ccc4nc(-c5ccc(O)cc5)ccc4c23)C(=O)N1`, the “%Inh” value in the experiment with PIP5K1A is 3%; in the experiment with PIP5K1C, 18%; in the experiment with PIP5K2B it was 78%; with PIP5K2C, 13%; in the experiment with PKAC-alpha it was 4%; in the experiment with PKAC-beta, 5%. Moreover, the “%Inh” value in the experiment with PKMYT1 is on record as 2%; with PKN1, 0%; with PKN2, 16%; in the experiment on PLK1, 0%; in the experiment on PLK2 it was 6%; in the experiment on PLK3, 15%. In addition, the “%Inh” value was 90.1% with PLK4; 43% with PRKCD; 46% in the experiment on PRKCE; 35% in the experiment on PRKCH; 5% in the experiment on PRKCI; 59% in the experiment with PRKCQ. Also, the “%Inh” value turned out to be 70% with PRKD1 and 34% in the experiment with PRKD2.

As for `Cn1ccc2ncnc(Oc3ccc(NC(=O)Nc4ccnc(C(F)(F)F)c4)c(Cl)c3)c21`, the “%Inh” value is 13% with PIP5K1A; 0% with PIP5K1C; 15% with PIP5K2B; 0% in the experiment with PIP5K2C; 0% with PKAC-alpha; 0% with PKAC-beta. In addition, the “%Inh” value with PKMYT1 is on record as 3%; in the experiment on PKN1 it was 0%; in the experiment on PKN2, 0%; in the experiment with PLK1, 0%; in the experiment on PLK2 it was 0%; in the experiment on PLK3, 0%. Moreover, the “%Inh” value in the experiment with PLK4 amounted to 11%; in the experiment on PRKCD, 0%; with PRKCE it was 0%; with PRKCH it was 0%; in the experiment on PRKCI it was 0%; in the experiment with PRKCQ, 7%. Also, the “%Inh” value in the experiment on PRKD1 is 0%; with PRKD2 it was 4%.

On to `Cl.Cl.NC[C@H](CC1CCCCC1)NC(=O)c1ccc(-c2ccnc3[nH]ccc23)s1` [GSK1581428], for which the “%Inh” value in the experiment on PIP5K1A is 47%; in the experiment with PIP5K1C, 41%; with PIP5K2B, 75%; in the experiment with PIP5K2C, 25%; in the experiment with PKAC-alpha, 99.7%; in the experiment with PKAC-beta it was 99.9%. Moreover, the “%Inh” value is reported as 0% with PKMYT1; 52% in the experiment on PKN1; 99% in the experiment on PKN2; 2% with PLK1; 0% with PLK2; 0% with PLK3. For the same molecule, the “%Inh” value in the experiment with PLK4 was 41%; in the experiment with PRKCD, 100%; in the experiment with PRKCE, 98.5%; with PRKCH, 100%; in the experiment with PRKCI it was 22%; in the experiment on PRKCQ, 95.3%. Moreover, the “%Inh” value with PRKD1 came out at 91.8%; in the experiment on PRKD2, 96.7%.

For the molecule `COc1cccc(CNC(=O)NC2CCN(c3ccnc(Nc4cc(OC)c(OC)c(OC)c4)n3)C2)c1` (stereo not drawn) [GSK1379765], the “%Inh” value is on record as 52% in the experiment with PIP5K1A; 68% in the experiment on PIP5K1C; 14% in the experiment with PIP5K2B; 90.3% in the experiment with PIP5K2C; 0% in the experiment on PKAC-alpha; 0% in the experiment with PKAC-beta. Moreover, the “%Inh” value was 8% in the experiment on PKMYT1; 36% with PKN1; 0% in the experiment with PKN2; 0% in the experiment with PLK1; 0% with PLK2; 0% with PLK3. For the same molecule, the “%Inh” value was 43% in the experiment with PLK4; 0% in the experiment on PRKCD; 17% in the experiment with PRKCE; 12% with PRKCH; 31% with PRKCI; 37% in the experiment with PRKCQ. Further, the “%Inh” value with PRKD1 is 0%; with PRKD2, 3%.

Consider `CN(c1cccc(CNc2nc(Nc3ccc4c(c3)CC(=O)N4)ncc2C(F)(F)F)c1)S(C)(=O)=O`, for which the “%Inh” value with PIP5K1A was 45%; with PIP5K1C, 45%; with PIP5K2B it was 90.9%; in the experiment on PIP5K2C, 46%; in the experiment with PKAC-alpha, 0%; in the experiment with PKAC-beta, 0%. Moreover, the “%Inh” value turned out to be 5% with PKMYT1; 77% in the experiment on PKN1; 19% in the experiment on PKN2; 0% in the experiment on PLK1; 70% in the experiment with PLK2; 69% with PLK3. Besides, the “%Inh” value in the experiment with PLK4 was found to be 89%; in the experiment on PRKCD, 27%; in the experiment with PRKCE, 16%; in the experiment with PRKCH, 0%; in the experiment on PRKCI, 22%; in the experiment on PRKCQ, 38%. In addition, the results for the “%Inh” value with PRKD1 and in the experiment on PRKD2 were 27% and 39%, respectively.

As to `Cc1ccc(Nc2ccnc(Nc3ccc4c(c3)CS(=O)(=O)C4)n2)cc1O.Cl` [GW579362], the “%Inh” value with PIP5K1A was 29%; in the experiment with PIP5K1C it was 39%; in the experiment with PIP5K2B, 80%; with PIP5K2C, 90%; with PKAC-alpha it was 7%; with PKAC-beta, 0%. Further, the “%Inh” value amounted to 0% in the experiment with PKMYT1; 11% with PKN1; 0% with PKN2; 0% in the experiment on PLK1; 0% with PLK2; 4% in the experiment on PLK3. Besides, the “%Inh” value in the experiment with PLK4 was 99.7%; with PRKCD, 0%; in the experiment on PRKCE it was 19%; with PRKCH, 0%; with PRKCI, 32%; with PRKCQ it was 46%. The “%Inh” value in the experiment with PRKD1 is given as 29%; with PRKD2, 55%.

Turning to `Nc1nccc(-c2ccc3c(N)n[nH]c3c2)n1` [GSK1034945], the “%Inh” value in the experiment with PIP5K1A came to 0%; in the experiment with PIP5K1C it was 29%; with PIP5K2B, 48%; in the experiment with PIP5K2C, 10%; with PKAC-alpha, 12%; in the experiment on PKAC-beta it was 0%. Moreover, the “%Inh” value in the experiment with PKMYT1 was found to be 8%; with PKN1, 0%; with PKN2, 9%; with PLK1, 0%; with PLK2, 0%; in the experiment on PLK3, 0%. Moreover, the “%Inh” value was found to be 0% with PLK4; 0% in the experiment with PRKCD; 0% with PRKCE; 11% in the experiment on PRKCH; 3% with PRKCI; 21% with PRKCQ. Further, the “%Inh” value in the experiment with PRKD1 and in the experiment on PRKD2 was 0% throughout.

`NC(=O)Nc1sc(-c2ccc(F)cc2)cc1C(N)=O` [GW789449]: the “%Inh” value was determined as 93.9% in the experiment on PIP5K1A; 65% in the experiment on PIP5K1C; 87% with PIP5K2B; 28% in the experiment with PIP5K2C; 0% with PKAC-alpha; 26% in the experiment on PKAC-beta. Also, the “%Inh” value in the experiment with PKMYT1 turned out to be 0%; in the experiment with PKN1, 7%; in the experiment with PKN2 it was 54%; in the experiment on PLK1 it was 37%; in the experiment with PLK2 it was 20%; in the experiment on PLK3 it was 1%. For the same molecule, the “%Inh” value in the experiment with PLK4 amounted to 26%; in the experiment with PRKCD, 20%; in the experiment with PRKCE, 17%; in the experiment on PRKCH, 0%; in the experiment on PRKCI, 25%; with PRKCQ, 35%. The “%Inh” value with PRKD1 and in the experiment on PRKD2 was 0% each time.
